The source of these data is PubChem BioAssay AID686978 (National Center for Advancing Translational Sciences (NCATS), 2013).

SMILES strings stand for the structures. Hit rate of the full screen: of about 420,000 compounds, about 64,000 (15%) were called active. Another 27% or so got no clear call; they are omitted. The call rests on the fitted dose curve; in most records, active means well fitted inhibition curve with a large enough effect; inconclusive means small, poorly fitted or top-dose-only effect; inactive means flat fitted curve, though single readings scatter. A selection follows. A call without a number means that no potency is given here.
Potency means the concentration at half of the fitted maximal effect.

The test is described as follows: qHTS for Inhibitors of human tyrosyl-DNA phosphodiesterase 1 (TDP1): qHTS in cells in absence of CPT. Further: nearly all actives have a fitted effect of over 55% in size. The conditions noted are these: DT40 Tdp1-/- hTDP1 cells, no CPT, ATP luminescence, 48 h; activity change, negative = growth inhibition: at 46.2 µM (top of the series). In short, it runs like this: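 Stably hTDP1-transfected Tdp1-null chicken DT40 cells were treated with library compounds minus camptothecin and grown for at least 48 hr at 37 °C, after which cellular ATP was quantified by luminescence.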
On the technique in general: In qHTS, concentration-response curves come from the screen itself.
As to `COCCNc1nnc(SCC(=O)NNC(=O)c2ccco2)s1`, the Potency result is “inactive”.

Take `COc1cc(OC)c(S(=O)(=O)Nc2ccccc2C(=O)O)cc1S(=O)(=O)Nc1ccccc1C(=O)O`: the Potency result was “inactive”.

In the case of `CCC(C)(C)c1ccc(Oc2ccc(NC(=O)COC(=O)C3=COCCO3)cc2)cc1`, the Potency was 25.9 µM (active).

On to `CC(=O)c1cccc(-c2cnc3c(NC=O)cc(-c4ccccc4Oc4ccccc4)cn23)c1`, for which the Potency is 14.6 µM (active).

For the molecule `CCc1c(C)c2c(C)[nH]nc2oc1=O`, the Potency result was “inactive”.

As to `CCOc1cccc(SCc2noc(C(=O)NC(C)C)c2C(=O)O)c1`, the Potency entry is “inactive”.

In the case of `C=CCn1c(SCC(=O)NCCCO)nc2sc3c(c2c1=O)CCC3`, the Potency result was “inactive”.

Turning to `NC(=O)C1CCN(C2OC(=O)c3ccccc32)CC1` (stereo not drawn), the Potency entry is “inactive”.

In the case of `CCC1Oc2ccccc2N(CC(=O)NCCCN2CCN(CC)CC2)C1=O` (stereo not drawn), the Potency result was “inactive”.

On to `CCOC(=O)C1CCN(C(=O)Nc2ccc(Cl)cc2)CC1`, for which the Potency result is “inactive”.

In the case of `O=C(CCCN1C(=O)C2C3C=CC(C3)C2C1=O)N1CCN(c2ccccc2)CC1` (stereo not drawn), the Potency result was “inactive”.

For the molecule `CSc1n[nH]c(=S)n1N`, the Potency result was “inactive”.

Take `COc1ccc(-n2c(SCC(=O)Nc3ccc(Cl)c(C)c3)nc3n[nH]c(C)c3c2=N)cc1`: the Potency is 9.2 µM (active).

With `COC(=O)c1ccc(NC(=O)CN(c2ccc(C)cc2)S(=O)(=O)c2c(C)n[nH]c2C)cc1`, the Potency result is “inactive”.

Consider `Cc1cc(C(=O)NNC(=O)c2cccc(S(=O)(=O)N3CCOCC3)c2)c2ccccc2n1`, for which the Potency result is “inactive”.

As for `COc1cccc(-c2cc3nc(NCc4ccccc4OC)n(C)c(=O)c3s2)c1`, the Potency is 20.6 µM (active).

As to `O=C(c1cccc(Cl)c1)N1CCN(CCc2ccncc2)CC1`, the Potency entry was “inactive”.

On to `Cc1ccc(C(=O)Nc2nc(N)n(-c3ccccc3)n2)cc1`, for which the Potency result is “inactive”.

As to `CN(C)Cc1ccccc1C1(O)c2ccccc2CSc2ccccc21` (stereo not drawn), the Potency was 23.1 µM (active).

Consider `CN1CCN(c2ccc(NC(=O)c3ccc4c(c3)OCCO4)cc2Cl)CC1`, for which the Potency result is “inactive”.

As to `COc1ccc(OC)c2c(N)c(C#N)c(C(F)(F)C(F)(F)F)nc12`, the Potency entry was “inactive”.

Take `COc1cccc(-c2nnc(NC(=O)c3ccc(S(=O)(=O)N(CC(C)C)CC(C)C)cc3)o2)c1`: the Potency is 4.61 µM (active).

Turning to `COc1ccc(CCNC(=O)CN2C(=O)COc3ccc(S(=O)(=O)N4CCCC4)cc32)cc1OC`, the Potency entry was “inactive”.

For the molecule `Cc1cc(C)nc(SCc2nnc(SCC(=O)Nc3ncc(C)s3)n2Cc2ccco2)n1`, the Potency entry was “inactive”.

As to `COC(=O)C1=C(C)N(C)C(=S)NC1c1cc(OC)ccc1OC` (stereo not drawn), the Potency entry is “inactive”.

On to `CCOC(=O)c1c(NC(=O)c2cccs2)sc(C)c1C`, for which the Potency result was “inactive”.

Regarding `Cc1nccn1-c1ccc(NC(=O)[C@H]2O[C@@H](n3ccc(=O)[nH]c3=O)[C@H](O)[C@@H]2O)cc1`, the Potency entry was “inactive”.

As for `COc1ccc(Cn2c(=O)[nH]c3cc(C(=O)N4CCN(C(=O)c5ccco5)CC4)ccc3c2=O)cc1`, the Potency was 11.2 µM (active).

As for `CCCCC1=CC2=CC(=O)C(C)(OC(=O)CC)C(=O)C2=CN1CCCOC(C)C` (stereo not drawn), the Potency entry is “inactive”.

For the molecule `Cc1ccc(NC(=O)CCNS(=O)(=O)c2ccc3c(c2)oc(=O)n3C)cc1C`, the Potency result was “inactive”.

As for `CCC(C)(C(=O)NC1CCCCC1)N(C)C(=O)c1ccc2c(c1)OCO2` (stereo not drawn), the Potency result is “inactive”.

As for `Cc1ccn2c(-c3csc(Nc4ccc(C(=O)O)cc4)n3)c(C)nc2c1`, the Potency entry was “inactive”.

In the case of `CCN(CC)c1ccc(C(=O)Nn2c(C)nc3ccccc3c2=O)cc1`, the Potency result is “inactive”.

As to `Cc1ccc(OCC(=O)N2CCN(C(=O)c3cccnc3)CC2)cc1`, the Potency entry is “inactive”.

With `Cc1ccc(S(=O)(=O)NNC(=S)NC(C)(C)C)cc1`, the Potency result was “inactive”.

`Cc1cccn2c(CNCC(C)Oc3cccnc3)c(C(=O)N3CCOCC3)nc12` (stereo not drawn): the Potency result was “inactive”.

Regarding `COc1ccc(/C(N)=N/OC(=O)CCCc2ccccc2)cc1`, the Potency result was “inactive”.

For `COc1ccc(-c2cc(NC=O)c3ncc(-c4cccc(C(=O)N(C)C)c4)n3c2)c(OC)c1`, the Potency is 16.4 µM (active).

As to `COc1ccc(/C=N/Nc2ccccc2C(=O)O)cc1`, the Potency entry is “inactive”.

For the molecule `O=C(NC(Cc1ccccc1)C(=O)O)/C(=C\c1ccccc1)NC(=O)c1ccco1` (stereo not drawn), the Potency entry was “inactive”.

As for `CS(=O)(=O)n1nc(-c2ccco2)nc1N`, the Potency entry was “inactive”.

`CCOc1ccc(-c2nc(C)sc2CC(=O)O)cc1`: the Potency result is “inactive”.

`Cc1c(C=O)n(C)n(-c2ccccc2)c1=O`: the Potency result was “inactive”.

Consider `O=C(NC1CCCCC1)c1ccc2c(=O)n(CC3CCCO3)c(=O)[nH]c2c1` (stereo not drawn), for which the Potency result is “inactive”.

On to `COc1ccc(CCNC(=O)c2ccc(CS(=O)(=O)c3ccc(Br)cc3)o2)cc1OC`, for which the Potency is 14.6 µM (active).

Consider `O=C(CN1CCOCC1)Nc1cc(Cl)ccc1Cl`, for which the Potency entry was “inactive”.

Consider `CC1(C(=O)Nc2ccccc2Br)CCN1C(=O)CC1CC1` (stereo not drawn), for which the Potency entry is “inactive”.

Take `Cc1cccc(Nc2nnc(SCC(=O)c3c(N)n(C4CC4)c(=O)[nH]c3=O)s2)c1C`: the Potency was 11.6 µM (active).

In the case of `COc1cccc(/C=C/c2ccc3ccccc3n2)c1OC(C)=O`, the Potency was 16.4 µM (active).

In the case of `Cn1ccc(NC(=O)Nc2ccc(Cl)cc2)n1`, the Potency entry is “inactive”.

Turning to `Cn1c(=O)c2c(nc(CN3CCOCC3)n2Cc2ccccc2)n(C)c1=O`, the Potency entry was “inactive”.

Consider `Cc1cc(C)c(S(=O)(=O)Nc2c(C)n(C)n(-c3ccccc3)c2=O)cc1[N+](=O)[O-]`, for which the Potency entry was “inactive”.

`COc1cccc(-n2c(SCC(=O)NC3CCS(=O)(=O)C3)nc3ccccc3c2=O)c1` (stereo not drawn): the Potency result was “inactive”.

Regarding `CC(Oc1ccccc1)C(=O)NN1Cc2ccccc2C1=N` (stereo not drawn), the Potency result was “inactive”.

As for `COC(=O)c1ccc(Sc2ccc(F)cc2)c(N)c1`, the Potency entry is “inactive”.

As for `CC1CCCN(C(C(=O)Nc2ccc(C(C)C)cc2)c2ccc3c(c2)OCO3)C1` (stereo not drawn), the Potency is 18.4 µM (active).

In the case of `Cc1ccc(S(=O)(=O)N/N=C\c2cc3c(cc2[N+](=O)[O-])OCO3)cc1`, the Potency is 18.4 µM (active).

For `CCCCCCSc1ccc([C@@H]2[C@@H]3C(=O)N(CC)C(=O)[C@@H]3[C@]3(C(=O)OC)CCCCN23)cc1OC`, the Potency was 25.9 µM (active).

For the molecule `CNS(=O)(=O)c1cccc(C(=O)NCC2CCCCC2)c1`, the Potency result is “inactive”.

Regarding `CCOc1ccc(-n2c(O)c(/C=N/c3ccnn3Cc3ccncc3)c3ccccc3c2=O)cc1`, the Potency result is “inactive”.

Consider `COc1ccc(S(=O)(=O)NCC(=O)NCc2cc(=O)n(C)c(=O)n2C)cc1F`, for which the Potency entry is “inactive”.

On to `CCCCS(=O)c1snnc1C` (stereo not drawn), for which the Potency result was “inactive”.

Consider `COC(=O)c1scc(-c2ccc(C)cc2)c1S(=O)(=O)Nc1cc(Cl)c(OC)cc1OC`, for which the Potency was 11.6 µM (active).

As for `COc1cc(OC)cc(C2=Cc3ccccc3C(CC(=O)c3ccco3)N2c2ccc(-c3cnc(OC)nc3)cc2)c1` (stereo not drawn), the Potency result was “inactive”.

Turning to `Cc1ccc(S(=O)(=O)NCC(=O)NNC(=O)c2ccc(Br)cc2)cc1C`, the Potency result was “inactive”.

On to `CCOc1ccccc1CNC(=O)c1cnc2c(-c3ccc(OCC)c(OCC)c3)c(C)nn2c1C`, for which the Potency was 11.6 µM (active).

For the molecule `CN(CC(=O)Nc1ccc(N2CCOCC2)cc1)CC(=O)Nc1ccccc1[N+](=O)[O-]`, the Potency entry is “inactive”.

On to `O=C(COc1ccc(Cl)cc1Cl)NCCCNC(=O)c1cnccn1`, for which the Potency result was “inactive”.

As for `CNC(=O)c1ccc(-c2nc(CN3CCc4ccccc43)c(C)o2)cc1`, the Potency was 20.6 µM (active).

For the molecule `NC(=O)CSc1nnc(NC(=O)c2ccc(Br)o2)s1`, the Potency result was “inactive”.

As for `Cc1ccc(C)c(NC(=O)COC(=O)CSc2ccccc2)c1`, the Potency result was “inactive”.

In the case of `O=C(O)CC(Cc1ccccc1)C(=O)Nc1ccc([N+](=O)[O-])cc1` (stereo not drawn), the Potency entry was “inactive”.

As to `O=[N+]([O-])c1ccc(S(=O)(=O)N2CCN(c3nc(-c4ccccc4)nc4ccccc34)CC2)cc1`, the Potency result is “inactive”.

As to `N=C1C(c2nc3ccccc3[nH]2)=C(O)CN1NC(=O)c1c[nH]c2ccccc12`, the Potency entry is “inactive”.

With `CCOC(=O)N1CCN(C(=O)c2cnc3n(c2=O)CCS3)CC1`, the Potency entry was “inactive”.

Turning to `Cc1ccc(OCCOc2cccc(/C=N/NC(N)=O)c2)cc1`, the Potency result is “inactive”.

For `O=C1CCC(C(=O)OCC(=O)Nc2ccc(OC(F)F)cc2)=NN1`, the Potency result was “inactive”.

Regarding `CCC(C)Nc1oc(-c2ccc(COc3ccc(Cl)cc3)o2)nc1C#N` (stereo not drawn), the Potency is 23.1 µM (active).

`COc1ccc(Cl)cc1NC(=O)CSc1nc2ccccc2c2nc(-c3ccccc3)nn12`: the Potency result is “inactive”.

For `Cc1cc(C)c2nc(-c3ccco3)cc(C(=O)O)c2c1`, the Potency result was “inactive”.

Turning to `O=C(Nc1cccc(Cl)c1)Nc1ccccc1NS(=O)(=O)c1cccs1`, the Potency entry is “inactive”.

Turning to `COc1ccc(N2C(=O)NC(NS(=O)(=O)c3ccc(Cl)cc3)(C(F)(F)F)C2=O)cc1` (stereo not drawn), the Potency entry was “inactive”.

For the molecule `Cc1ccc(-c2cc(C(=O)N/N=C/C=C/c3ccccc3)n[nH]2)o1`, the Potency entry was “inactive”.

On to `CC(=O)c1cccc(NC(=O)c2cc(C)nn2-c2ccccc2)c1`, for which the Potency result is “inactive”.

On to `O=C(NC1CCCC1)C1CCN(C(=O)Nc2cccc(Cl)c2)CC1`, for which the Potency entry was “inactive”.

Turning to `COc1cccc(NC(=O)CN2CCN(CC(=O)Nc3ccccc3Cl)CC2)c1`, the Potency entry was “inactive”.

On to `Cc1c(NC(=O)Nc2cccc([N+](=O)[O-])c2)c(=O)n(-c2ccccc2)n1C`, for which the Potency result is “inactive”.

Turning to `CC(C)c1nnc(NC(=O)C2CCCN2S(=O)(=O)c2ccc(Cl)cc2)s1` (stereo not drawn), the Potency entry was “inactive”.

`CC(C)(C)Nc1c(N)c(=O)oc2ccccc12`: the Potency result is “inactive”.

Consider `COc1ccc(C(=O)COC(=O)C(O)c2ccccc2)c(OC)c1` (stereo not drawn), for which the Potency entry is “inactive”.

For the molecule `CCOc1ccc(Br)cc1S(=O)(=O)N1CCC(C(=O)O)CC1`, the Potency result is “inactive”.

On to `COc1ccc(-c2c(-c3cc(OC)cc(OC)c3)n(C)c3ccc(-c4ccn[nH]4)cc23)cc1`, for which the Potency is 25.9 µM (active).

On to `O=C(c1ccco1)n1nc(-c2ccc(Cl)cc2)nc1NCc1ccccc1`, for which the Potency is 18.4 µM (active).

`O=C(NCC(=O)N1CCCCCCC1)c1ccccc1Cl`: the Potency entry is “inactive”.

`CCOC(=O)C1CCN(C(c2cc3cc(C)cc(C)c3[nH]c2=O)c2nnnn2C2CCCCC2)CC1` (stereo not drawn): the Potency entry is “inactive”.

In the case of `O=C(NCc1cccnc1)c1cc(S(=O)(=O)N2CCOCC2)c(Cl)cc1Cl`, the Potency entry is “inactive”.

In the case of `O=C(Nc1ccc(Cl)cc1)c1ccsn1`, the Potency result was “inactive”.

As to `CCOC(=O)NNC(=O)c1ccc(Cl)cc1`, the Potency entry was “inactive”.

For the molecule `Cc1nn(CC(=O)Nc2nc3ccccc3s2)c(C)c1[N+](=O)[O-]`, the Potency result was “inactive”.

Take `N#Cc1cccc(Nc2c3c(nc4ccccc24)CCCC3)c1`: the Potency was 25.9 µM (active).

As to `COc1ccc(C)cc1NC(=O)CNCc1cccs1`, the Potency result was “inactive”.

For `Cc1ccc2c(c1)C(O)(CC(=O)c1cccc(-n3cccc3)c1)C(=O)N2` (stereo not drawn), the Potency result was “inactive”.

`CC(=O)N1CCCc2ccc(NS(=O)(=O)c3ccc(F)cc3F)cc21`: the Potency entry is “inactive”.

Regarding `O=C(CN(C(=O)c1nsc(Cl)c1Cl)c1cccc(F)c1)NC1CCCC1`, the Potency result is “inactive”.

With `N#Cc1cccc(NC(=O)CN2CCCCCC2)c1`, the Potency entry is “inactive”.

`CCN(C(=O)Nc1cccc2ccccc12)c1ccccc1`: the Potency was 20.6 µM (active).

Regarding `O=C(Cc1ccccc1)n1nc(-c2ccccc2)nc1NCc1ccco1`, the Potency result is “inactive”.

As to `CC(C)CN(CC(C)C)C(=O)CN1c2cccc3cccc(c23)S1(=O)=O`, the Potency result is “inactive”.
